# Assay results from PubChem BioAssay AID1445 (SRMLSC, 2008).
# The whole screen tested about 220,000 compounds, of which about 910 (0.41%) were called active. The entries come from a sample that favours actives as a whole. Results with a measured potency or affinity are listed apart. A number with no mark means an inactive call.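 How the source made its calls: active means primary inhibition above the hit cutoff, then over 50% inhibition at one or more dose response concentrations (cut at about 23% in these data, passing the limit was not always enough); inconclusive means conflicting primary data, or primary hits not chosen for dose response; inactive means low primary inhibition, or under 50% at every dose.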
# Target: Aminopeptidase N (Plasmodium falciparum (isolate 3D7)) (UniProt O96935)
# Assay: P. falciparum M1AAP inhibitors, biochemical, fluorogenic H-Leu-NHMec substrate, 1536-well (AID 1445);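 further: plate controls were DMSO full reaction for no effect and no enzyme background for full effect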
# Details: recombinant M1AAP, H-Leu-NHMec fluorogenic kinetic assay; at 30 µM, stronger effect = higher value unless noted
# Chain of Aminopeptidase N (Plasmodium falciparum (isolate 3D7)) (O96935 whole entry, looked up): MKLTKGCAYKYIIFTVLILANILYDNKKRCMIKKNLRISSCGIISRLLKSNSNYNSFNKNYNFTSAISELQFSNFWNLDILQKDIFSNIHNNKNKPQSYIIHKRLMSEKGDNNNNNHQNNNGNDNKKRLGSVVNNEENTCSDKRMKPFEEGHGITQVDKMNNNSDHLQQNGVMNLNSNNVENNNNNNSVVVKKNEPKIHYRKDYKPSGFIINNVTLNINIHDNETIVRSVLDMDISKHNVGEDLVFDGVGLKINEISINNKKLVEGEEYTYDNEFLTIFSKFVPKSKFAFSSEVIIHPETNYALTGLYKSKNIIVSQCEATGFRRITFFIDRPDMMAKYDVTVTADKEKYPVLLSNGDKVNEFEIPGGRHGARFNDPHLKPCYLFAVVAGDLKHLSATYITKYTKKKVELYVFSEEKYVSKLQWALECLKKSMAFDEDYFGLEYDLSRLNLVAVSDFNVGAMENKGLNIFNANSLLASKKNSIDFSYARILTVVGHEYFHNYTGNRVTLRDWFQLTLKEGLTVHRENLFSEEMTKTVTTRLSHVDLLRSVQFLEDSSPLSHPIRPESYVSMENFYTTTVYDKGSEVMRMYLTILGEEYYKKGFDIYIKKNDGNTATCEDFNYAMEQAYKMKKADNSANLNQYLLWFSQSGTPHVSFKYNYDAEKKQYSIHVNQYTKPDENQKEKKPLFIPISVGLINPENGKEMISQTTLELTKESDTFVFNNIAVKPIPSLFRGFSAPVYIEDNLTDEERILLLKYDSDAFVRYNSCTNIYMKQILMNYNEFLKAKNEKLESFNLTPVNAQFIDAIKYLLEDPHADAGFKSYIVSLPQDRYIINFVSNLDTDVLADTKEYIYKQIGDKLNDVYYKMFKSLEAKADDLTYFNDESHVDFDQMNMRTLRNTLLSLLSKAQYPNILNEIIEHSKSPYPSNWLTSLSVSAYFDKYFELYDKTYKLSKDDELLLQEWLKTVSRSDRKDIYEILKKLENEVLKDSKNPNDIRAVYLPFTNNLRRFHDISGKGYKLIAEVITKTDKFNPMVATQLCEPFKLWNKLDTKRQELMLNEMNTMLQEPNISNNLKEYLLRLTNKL
row,Structure (SMILES),inhibition
1,CCOC(=O)c1csc(NC(=O)c2ccc(OC)c(OC)c2)n1,1.77%
2,O=Cc1ccc(-c2ccc(F)cc2)o1,12.4%
3,CCSc1nnc(-c2cc3c(s2)-c2ccccc2CC3)o1,19.1%
4,Oc1c(C(c2cccc(F)c2)N2CCN(Cc3ccccc3)CC2)sc2ncnn12 (stereo not given),9.71%
5,CCCc1nc(C)c(-c2ccc(OC)c(OC)c2)c(=O)[nH]1,2.27%
6,CCC(C)(C)n1nnnc1C(c1ccc2ncccc2c1)N1CCN(c2ccc(O)cc2)CC1 (stereo not given),4.2%
7,CN1CCN(Cc2nc3ccccc3c(=O)n2Cc2nc(-c3ccc([N+](=O)[O-])cc3)cs2)CC1,11.9%
8,O=C1/C(=C/C=C/c2ccco2)SC(=S)N1c1ccc(O)cc1,15.5%
9,CCOC(=O)N1CCN(C(=O)COc2cc(=O)n(CC)c3ccccc23)CC1,3.47%
10,Cc1cccc(C)c1OCC(=O)NCc1nnc(SCC(=O)NC2CCCCC2C)n1C (stereo not given),24.1% (active)
11,O=C1CCC(=O)N1N1C(=O)C2C3c4ccccc4C(c4ccccc43)C2C1=O (stereo not given),0.65%
12,Cc1nn(C(=O)c2cccnc2)c(C)c1Sc1ccccc1,6.53%
13,COC(=O)c1c(C(=O)OC)c(-c2cccc(Cl)c2)n2c1CS(=O)C2 (stereo not given),12.7%
14,c1ccc(N2N=C(c3cccs3)CC2c2ccco2)cc1 (stereo not given),18.2%
15,CCOC(=O)N1CCC(NC(=O)c2ccc3c(c2)sc2nc(-c4ccc(OC)cc4)cn23)CC1,6.96%
16,COc1cc(/C=C/C(=O)O)ccc1OCc1cnc(Cl)s1,0.41%
17,CC(C)C1C(C#N)=C(N)Oc2n[nH]c(-c3cccs3)c21 (stereo not given),5.75%
18,FC(F)(F)c1ccccc1CN1CCN(C2CCCCCC2)CC1,3.5%
19,COc1ccccc1N(C)S(=O)(=O)c1ccc(C(=O)OCC(=O)NCc2ccco2)cc1,-0.82%
20,COc1ccc(C2=NN(c3ccccc3)C(=O)/C2=C\c2ccc(O)c(OC)c2)cc1,8.38%
21,Cc1cc(C)c2c(-n3cccc3)c(C(=O)O)sc2n1,12.2%
22,Cc1cccc(S(=O)(=O)NNC(=O)c2cc(-c3ccc(F)cc3)nc3ccccc23)c1,15.2%
23,O=C(CN(c1ccccn1)S(=O)(=O)c1ccccc1)Nc1ccccc1,-0.68%
24,CCOC(=O)N1CCN(C(=O)CCl)CC1,2.94%
25,Cc1ccc(CN2CCN(C(=O)C3CCCO3)CC2)cc1 (stereo not given),-1.62%
